Assay in all cases: protein-binding microarray (PBM); PBM: ~300 nM protein, 6 mM HEPES pH 7.8, 80 mM KCl, 0.5 mM EDTA, 0.5 mM EGTA, 6% glycerol, 35 ng/ul poly-dIdC, 1% milk, 1 h, room temperature; Ap Aiptasia and Nv Nematostella (sea anemones) / Co Capsaspora / Aq Amphimedon (sponge) / Dm Drosophila / Hu human; RHD is the Rel homology domain; high values mean tight binding
Common to all, as to settings: dsDNA, one strand shown

One assay has as its target T1, GST-Ap-NF-kB RHD (Exaiptasia pallida (Aiptasia), UniProt A0A913YAJ5 2-422).
T1 sequence: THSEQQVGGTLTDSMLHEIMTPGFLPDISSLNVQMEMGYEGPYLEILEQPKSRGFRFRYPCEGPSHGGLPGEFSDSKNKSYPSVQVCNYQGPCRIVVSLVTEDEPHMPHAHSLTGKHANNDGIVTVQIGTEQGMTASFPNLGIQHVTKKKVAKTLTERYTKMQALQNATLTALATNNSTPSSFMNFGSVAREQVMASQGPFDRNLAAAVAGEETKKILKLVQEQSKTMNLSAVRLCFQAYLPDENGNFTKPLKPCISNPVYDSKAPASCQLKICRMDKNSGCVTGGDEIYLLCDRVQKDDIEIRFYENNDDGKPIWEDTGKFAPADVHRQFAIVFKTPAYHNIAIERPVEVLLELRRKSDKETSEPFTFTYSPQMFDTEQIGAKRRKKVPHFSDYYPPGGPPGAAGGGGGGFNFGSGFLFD

In assay [1] the target is T2, GST-Nv-NF-kB (Cys allele) (Nematostella vectensis, UniProt E5G601 2-411).
T2 sequence: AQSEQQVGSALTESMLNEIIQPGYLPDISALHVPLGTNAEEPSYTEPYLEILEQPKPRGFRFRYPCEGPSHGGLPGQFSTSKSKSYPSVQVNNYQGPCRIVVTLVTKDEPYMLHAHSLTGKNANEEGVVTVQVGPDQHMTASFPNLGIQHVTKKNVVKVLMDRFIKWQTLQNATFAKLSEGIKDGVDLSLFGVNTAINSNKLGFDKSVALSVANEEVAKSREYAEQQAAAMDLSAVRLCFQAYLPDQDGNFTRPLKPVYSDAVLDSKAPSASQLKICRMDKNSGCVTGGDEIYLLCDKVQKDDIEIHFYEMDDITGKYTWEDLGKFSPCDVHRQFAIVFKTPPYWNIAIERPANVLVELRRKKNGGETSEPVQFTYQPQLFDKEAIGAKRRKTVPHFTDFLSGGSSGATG

Assay [2] has as its target T3, GST-Nv-NF-kB (Ser allele) (Nematostella vectensis, UniProt A7UNT2 2-411).
T3 sequence: T2 sequence with Q21R, C66S, S207N, E215Q, V217A, E225K, A268E, D399E

Another assay concerns the target T4, GST-Co-NF-kB (Capsaspora owczarzaki, UniProt F1ARL5 200-546).
T4 sequence: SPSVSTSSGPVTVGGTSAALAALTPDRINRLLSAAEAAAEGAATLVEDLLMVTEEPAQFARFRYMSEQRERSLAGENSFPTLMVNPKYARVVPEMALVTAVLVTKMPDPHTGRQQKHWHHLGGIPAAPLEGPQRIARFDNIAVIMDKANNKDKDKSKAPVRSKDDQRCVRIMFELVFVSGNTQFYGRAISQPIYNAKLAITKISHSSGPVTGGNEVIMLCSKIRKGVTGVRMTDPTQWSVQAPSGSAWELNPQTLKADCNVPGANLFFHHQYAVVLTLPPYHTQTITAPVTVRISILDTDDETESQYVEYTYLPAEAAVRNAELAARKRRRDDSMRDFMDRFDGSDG

The target of another assay is T5, GST-Dm-Relish (Drosophila melanogaster, UniProt Q94527 99-473).
T5 sequence: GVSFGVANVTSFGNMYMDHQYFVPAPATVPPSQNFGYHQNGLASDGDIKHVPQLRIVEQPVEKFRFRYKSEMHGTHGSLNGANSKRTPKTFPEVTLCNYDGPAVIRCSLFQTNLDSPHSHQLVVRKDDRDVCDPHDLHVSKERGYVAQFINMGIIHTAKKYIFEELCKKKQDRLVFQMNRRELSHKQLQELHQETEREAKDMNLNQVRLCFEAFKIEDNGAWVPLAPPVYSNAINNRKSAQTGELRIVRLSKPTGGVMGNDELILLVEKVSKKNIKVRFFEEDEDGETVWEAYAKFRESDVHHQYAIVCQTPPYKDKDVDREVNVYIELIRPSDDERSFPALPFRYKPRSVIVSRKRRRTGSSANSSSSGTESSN

The target of the next assay is T6, GST-Aq-NF-kB (Amphimedon queenslandica, UniProt A9Y5G7 2-389).
T6 sequence: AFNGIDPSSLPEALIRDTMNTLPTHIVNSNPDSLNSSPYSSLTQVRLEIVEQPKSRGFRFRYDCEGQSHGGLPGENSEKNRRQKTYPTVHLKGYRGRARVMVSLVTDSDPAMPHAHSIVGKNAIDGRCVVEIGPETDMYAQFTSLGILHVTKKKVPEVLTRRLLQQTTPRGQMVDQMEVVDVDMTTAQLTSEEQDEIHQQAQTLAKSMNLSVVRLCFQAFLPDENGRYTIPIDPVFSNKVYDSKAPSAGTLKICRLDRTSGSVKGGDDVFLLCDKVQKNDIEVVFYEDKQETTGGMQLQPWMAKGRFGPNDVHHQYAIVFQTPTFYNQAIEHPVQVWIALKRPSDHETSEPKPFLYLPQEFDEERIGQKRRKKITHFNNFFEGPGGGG

Another assay concerns the target GST-Hu-p50 (Homo sapiens, UniProt P19838 7-356).

Positions count from the first letter of the chain named.

GST-Hu-p50, sequence (P19838 7-356): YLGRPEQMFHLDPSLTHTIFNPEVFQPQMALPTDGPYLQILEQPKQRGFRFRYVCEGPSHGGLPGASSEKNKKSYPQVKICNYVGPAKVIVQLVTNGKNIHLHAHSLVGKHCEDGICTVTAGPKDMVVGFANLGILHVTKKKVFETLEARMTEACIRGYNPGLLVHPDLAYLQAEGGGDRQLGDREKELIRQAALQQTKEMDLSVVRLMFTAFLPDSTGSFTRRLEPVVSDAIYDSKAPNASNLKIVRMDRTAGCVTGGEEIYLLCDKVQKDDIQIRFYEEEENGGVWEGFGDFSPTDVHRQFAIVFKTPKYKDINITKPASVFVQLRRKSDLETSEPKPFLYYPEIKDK

Take “CCGATTAACATCAGGATTCCCCATGATGTTAATCGGGTCTTGATTCGCTTGACGCTGCTG”: the binding signal with GST-Ap-NF-kB RHD was found to be 9.56 z-score; in assay [1] it was 9.44 z-score; in assay [2], 8.33 z-score; in the assay with GST-Co-NF-kB, 6.71 z-score; in the assay with GST-Dm-Relish, 8.76 z-score; with GST-Aq-NF-kB, 6.46 z-score. In the assay with GST-Hu-p50, the binding signal amounted to 5.89 z-score.
Take “CCGATTAACATCAATTTTCCCCGTGATGTTAATCGGGTCTTGATTCGCTTGACGCTGCTG”: the binding signal in the assay with GST-Ap-NF-kB RHD was found to be 6.99 z-score; in assay [1], 8.12 z-score; in assay [2] it was 10.2 z-score; with GST-Co-NF-kB it was 11 z-score; with GST-Dm-Relish, 4.87 z-score; with GST-Aq-NF-kB, 6.2 z-score. The sequence further returned a binding signal in the assay with GST-Hu-p50 of 5.95 z-score.
In the case of “CCGATTAACATCAGGGGAGTTCATGATGTTAATCGGGTCTTGATTCGCTTGACGCTGCTG”, the binding signal worked out at 5.95 z-score in the assay with GST-Ap-NF-kB RHD; 4.23 z-score in assay [1]; 4.73 z-score in assay [2]; 3.54 z-score with GST-Co-NF-kB; 3.15 z-score with GST-Dm-Relish; 3.96 z-score with GST-Aq-NF-kB. In the assay with GST-Hu-p50, the binding signal is 4.11 z-score.
In the case of “CCGATTAACATCAAAGATCCCCCTGATGTTAATCGGGTCTTGATTCGCTTGACGCTGCTG”, the binding signal was 7.86 z-score in the assay with GST-Ap-NF-kB RHD; 7.46 z-score in assay [1]; 7.79 z-score in assay [2]; 6.69 z-score in the assay with GST-Co-NF-kB; 8.85 z-score with GST-Dm-Relish; 6.88 z-score with GST-Aq-NF-kB. Moreover, the binding signal with GST-Hu-p50 turned out to be 6.85 z-score.
For the sequence “CCGATTAACATCAGAAATCCCCCTGATGTTAATCGGGTCTTGATTCGCTTGACGCTGCTG”, the binding signal came out at 11.2 z-score with GST-Ap-NF-kB RHD; 10.5 z-score in assay [1]; 10.8 z-score in assay [2]; 6.78 z-score with GST-Co-NF-kB; 9.63 z-score with GST-Dm-Relish; 8.32 z-score with GST-Aq-NF-kB. For the same sequence, in the assay with GST-Hu-p50, the binding signal was 7.68 z-score.
In the case of “CCGATTAACATCACGGGAATTCCTGATGTTAATCGGGTCTTGATTCGCTTGACGCTGCTG”, the binding signal with GST-Ap-NF-kB RHD was found to be 7.73 z-score; in assay [1], 7.86 z-score; in assay [2] it was 5.2 z-score; in the assay with GST-Co-NF-kB it was 5.35 z-score; with GST-Dm-Relish, 8.07 z-score; in the assay with GST-Aq-NF-kB, 8.38 z-score. In the assay with GST-Hu-p50, this sequence returned a binding signal of 4.61 z-score.
For “CCGATTAACATCAGGGAAGTCCCTGATGTTAATCGGGTCTTGATTCGCTTGACGCTGCTG”, the binding signal with GST-Ap-NF-kB RHD was found to be 9.31 z-score; in assay [1], 11.7 z-score; in assay [2], 9.19 z-score; in the assay with GST-Co-NF-kB, 1.97 z-score; in the assay with GST-Dm-Relish it was 10.4 z-score; with GST-Aq-NF-kB, 10.2 z-score. This sequence also showed a binding signal in the assay with GST-Hu-p50 of 6.58 z-score.
On to “CCGATTAACATCAAATACCCCCTTGATGTTAATCGGGTCTTGATTCGCTTGACGCTGCTG”, for which the binding signal came out at 8.01 z-score with GST-Ap-NF-kB RHD; 6.1 z-score in assay [1]; 6.79 z-score in assay [2]; 4.41 z-score in the assay with GST-Co-NF-kB; 6.19 z-score in the assay with GST-Dm-Relish; 6.04 z-score in the assay with GST-Aq-NF-kB. The sequence further displayed a binding signal in the assay with GST-Hu-p50 of 5.85 z-score.
In the case of “CCGATTAACATCAGGGGAATCACTGATGTTAATCGGGTCTTGATTCGCTTGACGCTGCTG”, the binding signal with GST-Ap-NF-kB RHD turned out to be 8.92 z-score; in assay [1], 8.19 z-score; in assay [2], 8.51 z-score; in the assay with GST-Co-NF-kB, 6.78 z-score; with GST-Dm-Relish, 10.6 z-score; with GST-Aq-NF-kB, 7.41 z-score. Also, the binding signal with GST-Hu-p50 is 6.51 z-score.
Take “CCGATTAACATCAAAACCCCCCATGATGTTAATCGGGTCTTGATTCGCTTGACGCTGCTG”: the binding signal in the assay with GST-Ap-NF-kB RHD is 8.56 z-score; in assay [1], 6.62 z-score; in assay [2], 6.57 z-score; in the assay with GST-Co-NF-kB, 4.66 z-score; in the assay with GST-Dm-Relish, 9.53 z-score; with GST-Aq-NF-kB it was 7.39 z-score. This sequence gave a binding signal with GST-Hu-p50 of 6.77 z-score.
As to “CCGATTAACATCACCCCATCCCCTGATGTTAATCGGGTCTTGATTCGCTTGACGCTGCTG”, the binding signal in the assay with GST-Ap-NF-kB RHD amounted to 4.19 z-score; in assay [1], 2.64 z-score; in assay [2], 4.17 z-score; in the assay with GST-Co-NF-kB, 2.99 z-score; in the assay with GST-Dm-Relish it was 2.37 z-score; with GST-Aq-NF-kB it was 3.17 z-score. In the assay with GST-Hu-p50, this sequence showed a binding signal of 3.3 z-score.
With “CCGATTAACATCACAATTCCCCCTGATGTTAATCGGGTCTTGATTCGCTTGACGCTGCTG”, the binding signal with GST-Ap-NF-kB RHD is 7.95 z-score; in assay [1], 8.27 z-score; in assay [2] it was 9.39 z-score; with GST-Co-NF-kB it was 8.14 z-score; with GST-Dm-Relish it was 5.44 z-score; with GST-Aq-NF-kB it was 6.33 z-score. Moreover, the binding signal with GST-Hu-p50 is 7 z-score.

Source of the values: paper PMC5700166.
